Structures are written as SMILES. About 83,000 compounds went through this panel and 20% of them were active in at least one assay; those are over-represented in the sample as a whole.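 Activity criterion: percent growth below 10, measured after cells in 96-well plates were exposed to a single compound concentration for 48 hours.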 Active and inactive are the calls of the source.

This assay deals with HL-60(TB) leukemia. Put plainly: NCI-60 one-dose screen, 48 h (100 = growth as untreated, 0 = no growth, -100 = all killed). The following applies: 10 µM unless noted.
Take `O=C1Nc2ccc(Cl)cc2/C1=N/N=C/c1c[nH]c2ccccc12`: the growth was 95.5% (inactive). Consider `COc1ccc(Nc2ncc(Br)c(NCCCNC(=O)C3CCC3)n2)cc1`, for which the growth is -12.8% (active). Regarding `CCS(=O)(=O)OCCO[C@H]1Cc2cc3ccc(=O)oc3cc2OC1(C)C`, the growth was 106% (inactive).

Turning to `C=C(C)[C@@H]1CC[C@]2(/C=N/Nc3ccncc3)CC[C@]3(C)[C@H](CC[C@@H]4[C@@]5(C)CCCNC(C)(C)[C@@H]5CC[C@]43C)[C@@H]12`, the growth was 58.5% (inactive). Regarding `CCCCNC(=O)c1ccc(OCC)cc1`, the growth was 99.5% (inactive).

As for `COc1ccc(-c2cn[nH]c2-c2cc(OC)c(OC)c(OC)c2)cc1OCc1ccccc1`, the growth is 20.4% (inactive). For `Oc1c(C(Nc2ccccn2)c2cccc(Oc3ccccc3)c2)ccc2cccnc12` (stereo unspecified), the growth is -51.9% (active). Turning to `N=C(N)c1ccc(-c2ccc(-c3cccs3)s2)nc1`, the growth was -32.1% (active). With `CC(C)(C)OC(=O)NCCc1ccc(N)cc1`, the growth is 89.4% (inactive). With `COc1cc(C2=NN(c3ccccc3)C(c3cccc(Nc4ccnc5cc(C(F)(F)F)ccc45)c3)C2)cc(OC)c1OC` (stereo unspecified) the figure was 94.8% (inactive).

For `N#CC(C#N)=Cc1c(-c2ccccc2)[nH]c2ccccc12`, the growth is -7.65% (active).

Consider `O=P(O)(c1ccccc1)c1ccccc1I`, for which the growth was 117% (inactive). `Cc1cc(C)c2c(NC(=O)Nc3ccc(Cl)c(Cl)c3)n[nH]c2n1`: the growth is 96.9% (inactive). With `NC(=O)N/N=C\c1ccc([N+](=O)[O-])o1` the figure was 120% (inactive); with `CC1(C)CC[C@]2(C(=O)N[C@H](CO)Cc3ccccc3)CC[C@]3(C)C(=CC[C@@H]4[C@@]5(C)CCCNC(C)(C)[C@@H]5CC[C@]43C)[C@@H]2C1`, 31.2% (inactive); with `CC1(C)CC[C@]2(C(=O)NCC#CCN3CCOCC3)CC[C@]3(C)C(=CC[C@@H]4[C@@]5(C)Cc6c([nH]c7ccccc67)C(C)(C)[C@@H]5CC[C@]43C)[C@@H]2C1`, 62.7% (inactive). Consider `COc1ccc(CNC(=O)c2c(C)n([O-])c3ccc(OC)cc3[n+]2=O)cc1`, for which the growth was 92.5% (inactive). Consider `CC1(C)CC[C@]2(CO)CC[C@]3(C)C(=CC[C@@H]4[C@@]5(C)CCNCC(C)(C)[C@@H]5CC[C@]43C)[C@@H]2C1`, for which the growth was 23.5% (inactive). The result for `COc1cc(/C=C/C(=O)c2ccc(Nc3nc(Nc4ccc(F)cc4)nc(Nc4ccc(Cl)cc4)n3)cc2)cc(OC)c1OC` reads -32.1% (active); that for `CC1(C)NC2=C(C(Nc3cccnc3)N1)C(c1ccc([N+](=O)[O-])cc1)C(C(=O)c1ccc(N=[N+]=[N-])cc1)O2` (stereo unspecified), 104% (inactive); that for `O=C(CSc1ncccc1C(=O)O)Nc1ccc(Oc2ccccc2)cc1`, 87.5% (inactive). With `N#C/C(=C\N1C(=O)/C(=C/c2cccc([N+](=O)[O-])c2)SC1=S)c1nc2ccccc2s1`, the growth was 94.5% (inactive). In the case of `COc1ccc(C/C(C)=C(\c2ccc(Cl)cc2)c2ccc(OCCN3CCCCC3)cc2)cc1`, the growth is 91.8% (inactive). Take `O=c1oc2ccc(Br)cc2c(=O)n1-c1ccc(F)cc1F`: the growth is -1.95% (active). Regarding `Cn1ccnc1C(=O)/C=C/c1ccc(CC(=O)Nc2cc(F)c(F)c(F)c2)cc1`, the growth was -31.2% (active).

For the compound `O=C(CCc1nc(-c2cccc(Cl)c2)no1)Nc1ccccn1`, the growth is 102% (inactive). With `CCOC(=O)C/C(=N\Nc1cc(=O)[nH]c2ccc(C)cc12)C(=O)OCC`, the growth was 92% (inactive).

`COc1ccc(C(=O)NC(=O)Nc2ccc3c(c2)NC(=O)/C3=C\c2[nH]c(C)c(C(=O)O)c2C)c(F)c1`: the growth is 80.8% (inactive). With `Cc1ccsc1/C=C/C1=NCCCN1C` the figure was 126% (inactive); with `Clc1ccc(-c2noc(/C=C\c3ccccc3)n2)cc1`, 94% (inactive); with `CC(=O)Nc1cccc(-n2c(=O)n(C3CC3)c(=O)c3c(Nc4ccc(I)cc4F)n(C)c(=O)c(C)c32)c1`, 27.1% (inactive). As to `CCCCNCC(O)c1cc(-c2ccc(C(F)(F)F)cc2)nc(-c2ccc(C(F)(F)F)cc2)c1` (stereo unspecified), the growth is -49.2% (active). With `Clc1nc(Cl)c2c(ncn2C/C=C\Cn2cnc3c(Cl)nc(Cl)nc32)n1` the figure was -80.7% (active). For `O=C(/C=C/c1cccc(O)c1)c1cccc(-n2cc(-c3ccc4ccccc4c3)[nH]c2=O)c1`, the growth is -21.5% (active).

Regarding `COc1cc(-c2cc3ncccc3c3nc(OCCN(C)C)c4cccnc4c23)cc(OC)c1OC`, the growth is 36.9% (inactive). On to `Cc1ccc(-c2cc(-c3ccc(C)cc3)nc(NCCNc3ccnc4cc(Cl)ccc34)n2)cc1`, for which the growth was -44.6% (active).
